From PubChem BioAssay (Tox21)
“And” between values parts separate entries of the source, which are not always exact repeats. Identical values can stand only once. Results filed as inconclusive are left out. A call without a number means that no potency is given here. The source holds several records for some structures; these can differ, active in one and inactive in another. The source made the active and inactive calls. Unless noted, the call rests on the fitted dose curve; in most records, active means well fitted curve in the direction sought with a large enough effect in the repeat runs; inconclusive means weak or mixed curves; inactive means no such curve, though single readings can be large; an effect the other way counts as inactive or inconclusive.

How the values were obtained:
[1] = qHTS assay to identify small molecule antagonists of the estrogen related receptor (ERR) signaling pathway from Tox21 library - cell viability counter screen (AID 1224834); further: nearly all actives have a fitted effect of over 30% in size; further: potency means the concentration at half of the fitted maximal effect
Method in brief: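 ERR reporter cells were plated 6 h before compound addition, then exposed to test compounds in DMSO for 17.5 h at 37 C. Viability was read as CellTiter-Fluor fluorescence after a 30-minute incubation at 37 C.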

[2] = target: Luciferin 4-monooxygenase (Photinus pyralis) (UniProt P08659); test: qHTS assay to identify small molecule inhibitors of firefly luciferase (AID 1224835); further: nearly all actives have a fitted effect of over 25% in size; further: potency means the concentration at half of the fitted maximal effect
Method in brief: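 Biochemical qHTS: compounds run as interplate titrations against purified firefly enzyme, with D-luciferin and ATP each at its KM concentration. Light output recorded by CCD imaging.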

[3] = qHTS assay to identify small molecule agonists of the constitutive androstane receptor (CAR) signaling pathway - cell viability counter screen (AID 1224836); further: nearly all actives have a fitted effect of over 45% in size; further: potency means the concentration at half of the fitted maximal effect
Method in brief: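 Multiplexed viability check: HepG2-CYP2B6-hCAR cells, 15-point compound dosing, 0.75 uM PK11195 final, 23 h at 37 C, CellTiter-Fluor fluorescence.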

[4] = qHTS assay to identify small molecule antagonists of the constitutive androstane receptor (CAR) signaling pathway - cell viability counter screen (AID 1224837); further: nearly all actives have a fitted effect of over 45% in size; further: potency means the concentration at half of the fitted maximal effect
Method in brief: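 HepG2 cells stably expressing hCAR and a CYP2B6-2.2kb reporter were plated and pre-incubated 4 hr at 37 C/5% CO2, then given compounds at 15 concentrations plus 50 nM CITCO (final). After 23 hr, viability was read by CellTiter-Fluor fluorescence.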

[5] = target: Nuclear receptor subfamily 1 group I member 3 (Homo sapiens) (UniProt Q14994); test: qHTS assay to identify small molecule antagonists of the constitutive androstane receptor (CAR) signaling pathway (AID 1224838); further: nearly all actives have a fitted effect of over 40% in size; further: potency means the concentration at half of the fitted maximal effect
Method in brief: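 HepG2 cells stably co-transfected with hCAR and a CYP2B6-2.2kb luciferase reporter were seeded 4 h before compound addition at 15 concentrations. Cells were stimulated with 50 nM CITCO (final) for 24 h at 37 C; luciferase luminescence was then read.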

[6] = qHTS assay to identify small molecule antagonists of the estrogen related receptor signaling pathway with the pleiotropic PPARgamma coactivator (PGC) from Tox21 10K library - cell viability counter screen (AID 1224840; active means well fitted cell-killing curve with a large enough effect in the repeat runs, not every such curve was filed as active; further: nearly all actives have a fitted effect of over 40% in size; further: potency means the concentration at half of the fitted maximal effect)
Method in brief: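 PGC/ERR cells were seeded at 2,000 cells/well and left 6 hours at 37 C/5% CO2 before pin-tool addition of compounds in DMSO. After 17.5 hours at 37 C, CellTiter-Fluor was added and fluorescence read 30 minutes later.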

[7] = target: Thyrotropin receptor (Homo sapiens) (UniProt P16473); test: qHTS assay to identify small molecule agonists of the thyroid stimulating hormone receptor (TSHR) signaling pathway (AID 1224843; calls by dose curve; further: nearly all actives have a fitted effect of over 45% in size; further: potency means the concentration at half of the fitted maximal effect)
Method in brief: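 Steps: seed 800 TSHR-HEK293 cells per well; add test compound and hold 30 min at ambient temperature; dispense cAMP-d2 then anti-cAMP cryptate; incubate 1 h at ambient; measure fluorescence intensity.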

[8] = target: Nuclear receptor subfamily 1 group I member 3 (Homo sapiens) (UniProt Q14994); test: qHTS assay to identify small molecule agonists of the constitutive androstane receptor (CAR) signaling pathway (AID 1224839);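 further: HepG2 cells stably carrying human CAR and a CYP2B6 luciferase reporter; series mostly up to about 92 µM; nearly all actives have a fitted effect of over 15% in size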
Method in brief: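 Using human hepatoma HepG2 cells engineered with hCAR and a CYP2B6-2.2kb reporter, 15-concentration compound series were incubated 24 h alongside PK11195 at 0.75 uM final, with luminescence quantified afterwards.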

[9] = qHTS assay to identify small molecule antagonists of the estrogen related receptor signaling pathway with the pleiotropic PPARgamma coactivator (PGC) from Tox21 10K library (AID 1224841; call rule not given here; further: actives are mostly falling curves and most rising ones were filed inactive; nearly all actives have a fitted effect of over 50% in size; further: potency means the concentration at half of the fitted maximal effect)
Method in brief: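 PGC/ERR reporter cells were seeded at 2,000 cells/well and held 6 hours at 37 C/5% CO2 before pin-tool addition of compounds in DMSO. After 18 hours at 37 C, One-Glo was added and luminescence read after 30 minutes at room temperature.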

[10] = qHTS assay to identify small molecule agonists of the estrogen related receptor signaling pathway with the pleiotropic PPARgamma coactivator (PGC) from Tox21 10K library (AID 1224842); further: nearly all actives have a fitted effect of over 15% in size
Method in brief: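 PGC/ERR reporter cell line, 2,000 cells per well, incubated 6 h at 37 C before 23 nL compound in DMSO was added. After 18 h at 37 C, One-Glo luminescence read following 30 min at room temperature.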

Sequence of Thyrotropin receptor (Homo sapiens) (P16473 whole entry, looked up): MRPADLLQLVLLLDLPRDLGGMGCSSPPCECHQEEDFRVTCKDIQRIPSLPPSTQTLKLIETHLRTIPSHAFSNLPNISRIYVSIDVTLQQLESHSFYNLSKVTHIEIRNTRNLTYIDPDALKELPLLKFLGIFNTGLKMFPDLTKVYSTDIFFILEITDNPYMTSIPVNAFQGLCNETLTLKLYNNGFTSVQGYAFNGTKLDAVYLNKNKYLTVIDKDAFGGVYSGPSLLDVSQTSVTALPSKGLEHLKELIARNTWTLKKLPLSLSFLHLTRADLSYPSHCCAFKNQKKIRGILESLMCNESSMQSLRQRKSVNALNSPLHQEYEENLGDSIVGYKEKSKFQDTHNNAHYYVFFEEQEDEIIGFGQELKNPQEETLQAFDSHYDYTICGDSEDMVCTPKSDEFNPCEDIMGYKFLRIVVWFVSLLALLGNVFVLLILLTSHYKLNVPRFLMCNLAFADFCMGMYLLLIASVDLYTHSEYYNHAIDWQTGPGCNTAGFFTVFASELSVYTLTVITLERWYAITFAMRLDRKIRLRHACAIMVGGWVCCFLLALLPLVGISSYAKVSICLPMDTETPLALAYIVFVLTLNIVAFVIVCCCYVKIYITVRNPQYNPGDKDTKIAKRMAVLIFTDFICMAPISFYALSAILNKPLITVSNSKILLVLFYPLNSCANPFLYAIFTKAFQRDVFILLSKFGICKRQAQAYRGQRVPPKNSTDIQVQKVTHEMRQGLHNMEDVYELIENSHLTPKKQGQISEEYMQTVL
Sequence of Nuclear receptor subfamily 1 group I member 3 (Homo sapiens) (Q14994 whole entry, looked up): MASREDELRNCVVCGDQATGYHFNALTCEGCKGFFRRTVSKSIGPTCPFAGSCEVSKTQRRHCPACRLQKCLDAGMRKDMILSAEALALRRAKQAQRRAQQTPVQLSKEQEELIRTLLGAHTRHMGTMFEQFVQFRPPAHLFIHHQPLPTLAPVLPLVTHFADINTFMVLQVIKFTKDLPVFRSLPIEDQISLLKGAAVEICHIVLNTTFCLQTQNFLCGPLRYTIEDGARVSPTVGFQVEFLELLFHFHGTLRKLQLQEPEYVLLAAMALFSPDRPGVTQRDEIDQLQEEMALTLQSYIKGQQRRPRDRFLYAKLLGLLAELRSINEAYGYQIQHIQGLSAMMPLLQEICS
Sequence of Luciferin 4-monooxygenase (Photinus pyralis) (P08659 whole entry, looked up): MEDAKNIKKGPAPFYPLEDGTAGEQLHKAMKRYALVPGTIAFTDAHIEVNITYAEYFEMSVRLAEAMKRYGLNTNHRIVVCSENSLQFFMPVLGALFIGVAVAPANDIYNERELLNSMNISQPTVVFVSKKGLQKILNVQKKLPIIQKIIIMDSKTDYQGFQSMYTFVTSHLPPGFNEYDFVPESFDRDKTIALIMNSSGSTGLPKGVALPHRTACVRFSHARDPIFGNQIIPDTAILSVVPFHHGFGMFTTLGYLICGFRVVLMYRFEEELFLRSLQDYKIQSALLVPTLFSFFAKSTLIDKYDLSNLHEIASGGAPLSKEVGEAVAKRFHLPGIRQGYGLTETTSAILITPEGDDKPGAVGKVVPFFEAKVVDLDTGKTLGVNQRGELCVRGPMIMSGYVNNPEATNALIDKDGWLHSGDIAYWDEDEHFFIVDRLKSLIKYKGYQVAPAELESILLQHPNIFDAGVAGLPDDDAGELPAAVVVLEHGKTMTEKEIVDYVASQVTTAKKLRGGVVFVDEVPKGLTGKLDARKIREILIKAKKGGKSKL

Row | SMILES | Potency [1] | Potency [2] | Potency [3] | Potency [4] | Potency [5] | Potency [6] | Potency [7] | Potency [8] | Potency [9] | Potency [10]
1 | CCC/C=C/C=O | inactive | inactive | inactive | inactive | inactive | inactive | inactive | – | – | –
2 | CC(C)(C)c1cccc(C(C)(C)C)c1O | inactive | inactive | inactive | inactive | inactive | inactive | inactive | inactive | – | –
3 | c1ccc2ncccc2c1 | inactive | inactive | inactive | inactive | inactive | inactive | inactive | inactive | – | –
4 | Cc1ccc(S(=O)(=O)NCl)cc1 | inactive | – | inactive | inactive | – | inactive | inactive | – | inactive | –
5 | C[C@]12CC[C@@H]3c4ccc(O)cc4CC[C@H]3[C@@H]1CC[C@H]2O | – | inactive and 39.9 µM (active) | inactive | inactive | inactive | inactive | – | – | inactive | –
6 | Nc1ccc(O)c(N)c1 | – | – | inactive | inactive | inactive | inactive | 54.1 µM (active) | inactive | 304 nM (active) and inactive | –
7 | C=C1C[C@H]2[C@@H]3C=C(C)C4=CC(=O)CC[C@]4(C)[C@H]3CC[C@]2(C)[C@@]1(OC(C)=O)C(C)=O | – | inactive | inactive | inactive | inactive | inactive | – | inactive | 31.3 µM (active) | inactive
8 | CC(C)=CCO | inactive | inactive | inactive | inactive | – | inactive | inactive | – | inactive | –
9 | CC(=O)O[C@]1(C(C)=O)CC[C@H]2[C@@H]3C=C(C)C4=CC(=O)CC[C@]4(C)[C@H]3CC[C@@]21C | 54.5 µM (active) | inactive | inactive | inactive | – | inactive | inactive | – | 24.3 µM (active) | –
10 | O=C1CCc2ccccc2O1 | inactive | inactive | inactive | inactive | – | inactive | inactive | – | inactive | –
11 | C=C[C@H]1CN2CC[C@H]1C[C@@H]2[C@@H](O)c1ccnc2ccc(OC)cc12 | inactive | – | inactive | inactive | inactive | inactive | – | – | – | –
12 | Cc1ccc(N)c([N+](=O)[O-])c1 | inactive | – | inactive | inactive | inactive | inactive | inactive | inactive | – | –
13 | O=Cc1ccccc1C=O | 54.5 µM (active) and inactive | inactive | – | – | – | inactive | 38.6 µM (active) and inactive | – | – | –
14 | CC(C)[C@@H]1CC[C@@H](C)CC1=O | inactive | inactive | inactive | inactive | – | inactive | inactive | – | – | –
15 | CN1CCOCC1 | inactive | – | inactive | inactive | inactive | inactive | – | inactive | inactive | inactive
16 | CC(=O)Oc1ccc(C(c2ccc(OC(C)=O)cc2)c2ccccn2)cc1 | inactive | inactive | inactive | inactive | – | inactive | inactive | – | – | –
17 | CC(C)[N+](C)(CCOC(=O)C1c2ccccc2Oc2ccccc21)C(C)C | inactive | inactive | inactive | inactive | – | inactive | inactive | – | – | –
18 | CN(C)/N=N/c1nc[nH]c1C(N)=O | inactive | inactive | inactive | inactive | – | inactive | inactive | – | inactive | –
19 | c1ccc2c(c1)ccc1cc3c(ccc4ccccc43)cc12 | inactive | 788 nM (active) and 250 nM (active) | inactive | inactive | – | inactive | inactive | – | – | –
20 | CC/C(=C(/CC)c1ccc(O)cc1)c1ccc(O)cc1 | 60.6 µM (active) and inactive | – | inactive | inactive | – | inactive | – | – | – | –
21 | IC(I)I | inactive | 35.5 µM (active) and 35.6 µM (active) | inactive | inactive | – | inactive | inactive | – | 48.5 µM (active) and inactive | –
22 | Oc1ccc(C(c2ccc(O)cc2)C(Cl)(Cl)Cl)cc1 | – | inactive | inactive | inactive | – | – | – | – | – | –
23 | CN(C)CCCN1c2ccccc2Sc2ccc(Cl)cc21 | 54.5 µM (active) and 26.6 µM (active) | – | 48.6 µM (active) | 54.5 µM (active) | – | 48.6 µM (active) and 26.6 µM (active) | inactive | inactive | inactive | –
24 | CCCCCC1C(=O)CCC1CC(=O)OC (stereo not drawn) | inactive | inactive | inactive | inactive | – | inactive | inactive | – | inactive | –
25 | CCCCCCCC/C=C\CCCCCCCC(=O)O | inactive | 71.4 µM (active) | inactive | inactive | – | inactive | inactive | – | – | –
26 | CN(Cc1cnc2nc(N)nc(N)c2n1)c1ccc(C(=O)N[C@@H](CCC(=O)O)C(=O)O)cc1 | – | inactive | inactive | inactive | 48.6 nM (active) and 75 nM (active) | inactive | inactive | inactive | – | –
27 | CC1(C)O[C@@H]2C[C@H]3[C@@H]4C[C@H](F)C5=CC(=O)C=C[C@]5(C)[C@@]4(F)[C@@H](O)C[C@]3(C)[C@]2(C(=O)CO)O1 | inactive | inactive | inactive | inactive | – | inactive | inactive | – | – | –
28 | Cc1ccc([N+](=O)[O-])c(C)c1 | 17.2 µM (active) and inactive | 31.7 µM (active) and inactive | – | – | 8.63 µM (active) and inactive | 21.7 µM (active) and inactive | inactive | inactive | 61.1 µM (active) and inactive | –
29 | NCCN | inactive | inactive | inactive | inactive | – | inactive | inactive | – | – | –
30 | O=C1OC2(c3ccccc31)c1cc(I)c(O)c(I)c1Oc1c2cc(I)c(O)c1I | 15.5 µM (active) [middle of 4 runs] | – | 15.5 µM (active) [middle of 4 runs] | 15.4 µM (active) [middle of 4 runs] | 6.13 µM (active) and inactive and 14.8 µM (active) | 13.7 µM (active) and 19.6 µM (active) and 16.6 µM (active) | – | inactive | 15.4 µM (active) and 15.5 µM (active) | –
